HCMV antiviral: human cytomegalovirus inhibition. HFF cells, HCMV-luciferase reporter, 72 h; hits give low values. activity change, negative = inhibition, % at 57.5 µM. 4.5% of 410,000 active; in the data active = activity change below about -60%; inconclusive = no clear call, values can overlap the other calls; inactive = above about -39%; also: % is scaled to controls: 0 for no effect and ±100 for the full control effect
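Human foreskin fibroblasts infected with luciferase-reporter HCMV at MOI 1 PFU/cell, compounds at two doses. Luciferase measured 72 h post infection; normalized to buffer-only basal and Salinomycin (10uM) controls.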
Pf growth 96h: P. falciparum growth inhibition at 96 hour, primary screen for plastid delayed-death inhibitors; Potency, µM (top dose mostly 28.7 µM), for the others: top-dose activity change, negative = inhibition, actives largely listed as inhibitors; AID 504834; 6.9% of 320,000 active; P. falciparum luciferase reporter growth, 96 h; also: potency is read from the fitted curve at half-maximal effect; % is scaled to controls: 0 for no effect and ±100 for the full control effect
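Infected RBCs, 2% Hct / 0.05% parasitemia final; luciferase-reporter P. falciparum; cpd 96 h, 37 C, 5% CO2; luciferase detection reagent; luminescence.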
HCV inh: HCV inhibition | Huh7.5.1 HCVcc-Cre infection, luciferase reporter, 44 h | 3.4% of 340,000 active | Potency, µM (highest dose often 41.8 µM), for the others: top-dose activity change, negative = inhibition, hits mostly inhibitors; also: potency is read from the fitted curve at half-maximal effect; % is scaled to controls: 0 for no effect and ±100 for the full control effect
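Compounds are dispensed onto cells plated 4 h earlier at 1,000 per well, with HCVcc-Cre virus (about 0.5 moi) added next. Following 44 h of culture, luminescent signal is measured for 15 sec after 15 min with substrate at room temperature.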
Pf growth 48h: P. falciparum growth inhibition at 48 hours (one generation) | P. falciparum luciferase growth in erythrocytes, 48 h | Potency, µM (highest dose often 28.7 µM), inactives show at the top dose activity change, negative = inhibition, most hits filed as inhibitors | 5.9% of 310,000 active; also: potency is read from the fitted curve at half-maximal effect; % is scaled to controls: 0 for no effect and ±100 for the full control effect
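In quantitative HTS format, infected erythrocytes bearing luciferase-reporter parasites were treated for a single generation at 37 C. Luminescence after adding detection reagent served as the growth measure.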
Shiga inhibitor: blocks Shiga toxin action in Vero cells | Vero cells, Shiga toxin protein synthesis inhibition reporter | AID 2315 | inhibition, % at 38.7 µM | 9.2% of 290,000 active; in the data active = inhibition mostly above about 28%, no sharp cut-off; inactive = mostly below about 43%; also: 0% is about no effect
CHX counter: counter-screen for Shiga toxin inhibitors: cycloheximide protein synthesis inhibition. cell reporter, cycloheximide protein synthesis inhibition counterscreen. max response, %. 12% of 300,000 active. AID 2314; in the data active = max response mostly above about 13%, no sharp cut-off; inactive = mostly below about 14%; also: read at 38.3 µM for the half of the compounds with a filed dose; 0% is about no effect
Active calls of the source: *; ? = inconclusive; nt = no result given; [ ] = dose if it differs, or a comment. An excerpt weighted towards active compounds, which were near 21% of everything screened. Unless noted, calls follow the shape of the dose curve; as a rule, active = well fitted inhibition curve with a large enough effect; inconclusive = small, poorly fitted or top-dose-only effect, or another doubt; inactive = no such curve, though single readings can be large or run the other way.

SMILES	HCMV antiviral	Pf growth 96h	HCV inh	Pf growth 48h	Shiga inhibitor	CHX counter
Nc1cc(C(=O)O)ccc1Nc1ccc(F)c(F)c1	-2.1	245.6%	-0.1%	5.4%	-16.3	-0.7
COc1ccc(Cl)cc1NC(=S)NN1CCOCC1	?	12.9%	10.4%	27.3%	-9.9	5.2
CC(NC(=O)c1cn(C)c2ccc(S(=O)(=O)N3CCCC3)cc2c1=O)c1ccccc1 (stereo not drawn)	-34.7	11.7µM*	8.7%	11.7µM*	-10.3	-3.1
CCc1cc(-c2[nH]ncc2-c2ccc(OC)cc2)c(O)cc1O	-98.5*	?	3.98µM*	?	-19.3	-5.4
CN(C)S(=O)(=O)c1ccc(NC(=O)c2cc3ccccc3o2)cc1	-12.0	13.1µM*	-24.1%	-11.7%	130.2*	20.5*
COc1ccc(-n2c(=O)c3ccc(C(=O)NCc4ccc(C)cc4)cc3n(CC(=O)Nc3ccc(C)cc3)c2=O)cc1	-70.8*	nt	nt	nt	nt	nt
CCOC(=O)c1c(C)[nH]c(C)c1S(=O)(=O)NCC(=O)Nc1cccc(Cl)c1	0.1	nt	nt	nt	nt	nt
COc1ccc(CCn2c(C)ccc2C)cc1OC	nt	8.28µM*	?	5.22µM*	9.9	-3.4
Cc1ccc(C(=O)N/N=C(/CC(=O)c2cccs2)C(F)(F)F)cc1	-85.8*	-19.5%	-24.1%	16.0%	-2.8	23.2*
Cc1ccccc1CC(=O)Nc1cc(C(C)(C)C)on1	43.3	?	-9.8%	19.4%	11.9	9.7*
O=C(NC1CCN(Cc2ccccc2)CC1)c1cn(-c2ccccc2)nc1-c1cccnc1	-25.3	2.33µM*	-16.6%	3.7µM*	nt	nt
COC(=O)C1CCN(S(=O)(=O)c2cc3c4c(c2)C(C)C(=O)N4CCC3)CC1 (stereo not drawn)	6.7	nt	nt	nt	nt	nt
CCOC(=O)C(NC(=O)c1ccccc1Cl)(Nc1ccc(C)c(C)c1)C(F)(F)F (stereo not drawn)	-18.5	1.7%	-11.5%	?	23.7	7.0
CCCCN(C(=O)CSc1nc2ccccc2n1CC)C1CCS(=O)(=O)C1 (stereo not drawn)	-15.9	-24.9%	?	-10.2%	nt	nt
C=CCN(c1ccccc1Cl)S(=O)(=O)c1cccc(C(=O)NCCc2ccc(OC)cc2)c1	-65.1*	?	?	?	26.2	4.7
O=C(Cn1c(O)c(/C=C2\C=Nc3ccc(Br)cc32)sc1=O)N1CCCC1	6.5	11.7µM*	?	nt	14.4	-1.4
COc1cccc(Cn2c(C)c(CNCc3ccccc3Cl)c(C(=O)O)c2C)c1	9.7	nt	nt	nt	nt	nt
CS(=O)(=O)N1CCc2cc(NC(=O)c3ccc(Cl)cc3Cl)ccc21	?	-27.4%	?	-4.7%	43.6	20.6*
NC(=O)c1cccc(-c2ccnc3c2CC(C(=O)Nc2cccc(C(F)(F)F)c2)O3)c1 (stereo not drawn)	-22.1	nt	nt	nt	nt	nt
NC(=S)N/N=C/c1cccc(O)c1O	-100.4*	-11.5%	?	?	22.5	14.8
CC1=C(C(=O)Nc2ccccc2C(=O)NC2CCCCC2)SCCO1	-16.1	138.7%	?	-28.3%	-6.6	7.8
CC1CCCCC1NC(=O)c1cn(C)c2ccc(S(=O)(=O)N3CCCC3)cc2c1=O (stereo not drawn)	-29.8	1.5%	8.1%	8.28µM*	-12.5	-2.8
COc1ccc(NC(=O)Cn2c(C)cc(=O)c3ccccc32)cc1	-79.8*	?	7.08µM*	-20.1%	-15.9	-6.1
Cc1cc(C)n2nc(C(=O)N/N=C/c3cccc(Cl)c3)nc2n1	-1.7	62.5%	5.4%	0.0%	33.8	9.4*
COc1ccc(NC(=O)NNC(=O)COc2ccc3cc(Br)ccc3c2)cc1	nt	210.6%	22.9%	54.5%	41.9	13.4
SMILES	HCMV antiviral	Pf growth 96h	HCV inh	Pf growth 48h	Shiga inhibitor	CHX counter
CN(Cc1ccccc1)Cc1nc2c(c(=O)n(C)c(=O)n2C)n1CCCc1ccccc1	-2.3	10.4µM*	?	-19.0%	-3.6	-1.9
Cc1ccc(Cn2cc(C=O)c(-c3ccc(C)cc3)n2)cc1	12.2	15.0%	-6.0%	32.2%	78.0*	51.7*
Cc1nn(CC(=O)NCc2ccco2)c(C)c1[N+](=O)[O-]	-39.5	19.2%	3.9%	-6.2%	-21.0	1.2
CN(C)c1cc[n+](CC(=O)Nc2c(Cl)cc(Cl)cc2Cl)cc1	-67.5*	145.0%	-3.2%	-15.0%	-6.1	-8.4
COc1ccccc1C(=O)N=c1sc2c(C)ccc(OC)c2n1C	-8.4	36.0%	?	51.2%	107.0*	39.9*
COc1ccccc1NC(=O)CSc1nnc(COc2ccccc2OC)n1C	68.8	-3.4%	-4.7%	-10.4%	-12.3	-5.0
Cc1cc(Cl)c(S(=O)(=O)Nc2cccc(O)c2)cc1OCC(N)=O	14.2	30.5%	-14.8%	1.6%	7.9	3.5
Nc1cc(=O)[nH]c(SCC(=O)Nc2cc(S(=O)(=O)N3CCOCC3)ccc2Cl)n1	7.2	-3.0%	2.5%	0.0%	-27.3	2.0
CC1(C)CC(=O)C2=C(C1)Oc1nc3ccccc3cc1C2C(C#N)C#N (stereo not drawn)	121.8	-1.0%	?	0.657µM*	-3.4	-0.9
O=C(Cc1ccsc1)N1CCc2c([nH]c3ccccc23)C1c1ccccn1 (stereo not drawn)	6.0	14.2%	-8.7%	?	1.3	-2.5
COc1cc(NC(=O)Cn2cnc3c(SC)nc(N)nc32)cc(OC)c1OC	10.0	nt	1.9%	nt	nt	nt
COc1ccc(-n2c(O)c(C(C)=NCCCn3ccnc3)c(=O)[nH]c2=O)cc1	-65.8*	86.6%	-2.3%	95.3%	-10.5	2.1
CN(c1nc2ccccc2[nH]c1=O)C1CCCCC1	?	?	5.5%	?	13.1	9.5
O=C(CC1C(=O)N(c2ccc(F)cc2)C(=O)N1Cc1cccnc1)Nc1ccc(F)cc1 (stereo not drawn)	-7.8	nt	nt	nt	nt	nt
CCOC(=O)c1ccc(NC(=O)C2COc3ccccc3O2)cc1 (stereo not drawn)	-13.6	?	7.6%	51.5%	nt	-2.5
CCOC(=O)C1CCCN(S(=O)(=O)c2ccc3c4c(cccc24)C(=O)N3CC)C1 (stereo not drawn)	19.3	?	?	10.4µM*	nt	nt
N#CCn1nnc(-c2ccc3c(c2)OCO3)n1	-13.1	?	-2.5%	27.5%	40.0	34.2*
Cn1nnnc1NCc1cccc(Cl)c1Cl	-26.0	-11.1%	11.8%	1.0%	-7.9	-2.9
COc1cc(C)ccc1OCc1cc(C(=O)N2CCCCCCC2)no1	89.7	?	9.1%	?	92.4*	51.2*
Cc1cc(N2CCCC2)nc(-c2ccccc2O)n1	-101.9*	-2.7%	3.16µM*	27.0%	5.4	7.6
COc1cc(CCN=Cc2cccc(OC)c2O)c([N+](=O)[O-])cc1OC	8.9	nt	nt	nt	nt	nt
Cc1nc(NC(=O)c2ccccc2)sc1C1(C)CC(c2c(Cl)cccc2Cl)=NO1 (stereo not drawn)	-30.9	?	-4.4%[8.37 µM]	13.1µM*	3.8	2.0
COc1ccc(C)cc1NC(=O)c1cc2ccccn2n1	88.3	nt	nt	nt	nt	nt
CCN(CC)S(=O)(=O)c1ccc(NC(=O)c2nc3nc(C)cc(C)n3n2)cc1	?	?	nt	?	1.6	-5.5
CCOC(=O)N1CCN(CC(=O)Nc2sccc2C#N)CC1	-38.4	-8.7%	-4.7%	13.5%	-20.1	0.7
Cc1cccc(-n2c(C)nc3cc(C(=O)NCCN4CCOCC4)ccc32)c1	-37.9	nt	nt	nt	nt	nt
COCCn1ccc2c(OCC(=O)NCCc3ccccc3)cccc2c1=O	-3.6	?	10µM*	?	nt	nt

Source: PubChem (National Center for Advancing Translational Sciences (NCATS))
